Drawing on PubChem BioAssay (NCATS), this text covers Potency and outcome for nine molecules.

The target of assay [1] is Phospholipid hydroperoxide glutathione peroxidase GPX4 (Homo sapiens) (UniProt P36969). Nature of the assay: Primary qHTS Assay for Inhibitors of Recombinant Selenoprotein Glutathione Peroxidase 4 (GPX4) (AID 1845192). Further: nearly all actives have a fitted effect of over 65% in size. In short, it runs like this: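 Steps: GPX4 plus compound, 30 min RT; add GR/GSH/NADPH master mix; start with cumene hydroperoxide; read 340/450 nm fluorescence at 0 and 15 min. Finals were 200 nM GPX4, 1 mM GSH, 0.5 mM CHP, 0.5 mM NADPH, 100 nM GR.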
Background: qHTS replaces the single test concentration by a dilution series.

Assay [2] is described as follows: Quantitative High-Throughput drug screen in 47 multiple myeloma cell lines against the NCATS MIPE library collection: Delta47_JCRB cell viability assay (AID 1918925; further: nearly all actives have a fitted effect of over 45% in size; further: potency means the concentration at half of the fitted maximal effect). In short, it runs like this: (§1)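 Inhibition of cell viability is measured here. Each line was plated at 500 cells per well, treated with MIPE 4.0 drugs, kept 48 hours at 37C, then assayed for ATP content by CellTiter-Glo luminescence.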

The nature of assay [3]: Quantitative High-Throughput drug screen in 47 multiple myeloma cell lines against the NCATS MIPE library collection: KMM1_JCRB cell viability assay (AID 1918960). Further: nearly all actives have a fitted effect of over 30% in size. Further: potency means the concentration at half of the fitted maximal effect. In short, it runs like this: (§2)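 Viability screen: myeloma cells (500/well) incubated 48 h at 37 °C, humidified 5% CO2, with pinned library compounds; CellTiter-Glo added, luminescence read; DMSO wells set 100%, medium-only wells 0%.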

Assay [4] can be described thus: Quantitative High-Throughput drug screen in 47 multiple myeloma cell lines against the NCATS MIPE library collection: INA6_PLB cell viability assay (AID 1918965; further: nearly all actives have a fitted effect of over 55% in size; further: potency means the concentration at half of the fitted maximal effect). In short, it runs like this:
(§3)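 CellTiter-Glo luminescence (ATP) after 48 h compound exposure, 37C/5% CO2; 500 cells/well; MIPE 4.0 approved/investigational drugs pinned in; DMSO = 100%, media only = 0% viability.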

Assay [5] is described as follows: Quantitative High-Throughput drug screen in 47 multiple myeloma cell lines against the NCATS MIPE library collection: KHM11_PLB cell viability assay (AID 1918962). Further: nearly all actives have a fitted effect of over 35% in size. Further: potency means the concentration at half of the fitted maximal effect. In short, it runs like this: (§4)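 Steps: seed 500 cells per well; pin-transfer MIPE 4.0 library; incubate 48 h at 37C, 5% CO2, humidified; add CellTiter-Glo, 5 min room temperature; read luminescence.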

Assay [6] can be described thus: Quantitative High-Throughput drug screen in 47 multiple myeloma cell lines against the NCATS MIPE library collection: JJN3_DSMZ cell viability assay (AID 1918966; further: potency means the concentration at half of the fitted maximal effect; nearly all actives have a fitted effect of over 50% in size). In a few lines:
as §1

Assay [7] is described as follows: Quantitative High-Throughput drug screen in 47 multiple myeloma cell lines against the NCATS MIPE library collection: H1112_PLB cell viability assay (AID 1918967; further: potency means the concentration at half of the fitted maximal effect; nearly all actives have a fitted effect of over 30% in size). In a few lines:
as §1

A short description of assay [8]: Quantitative High-Throughput drug screen in 47 multiple myeloma cell lines against the NCATS MIPE library collection: AMO1_DSMZ cell viability assay (AID 1918927; further: nearly all actives have a fitted effect of over 30% in size; further: potency means the concentration at half of the fitted maximal effect). In a few lines: as §1
Assay [9] in a line: Quantitative High-Throughput drug screen in 47 multiple myeloma cell lines against the NCATS MIPE library collection: ARP1_JJKsccF8 cell viability assay (AID 1918928; further: nearly all actives have a fitted effect of over 40% in size; further: potency means the concentration at half of the fitted maximal effect). In short, it runs like this: as §2
Assay [10] in a line: Quantitative High-Throughput drug screen in 47 multiple myeloma cell lines against the NCATS MIPE library collection: ARD_JJKsccE7 cell viability assay (AID 1918929; further: potency means the concentration at half of the fitted maximal effect). In a few lines:
as §1

Assay [11] in a line: Quantitative High-Throughput drug screen in 47 multiple myeloma cell lines against the NCATS MIPE library collection: Karpas620_DSMZ cell viability assay (AID 1918959). Further: nearly all actives have a fitted effect of over 30% in size. Further: potency means the concentration at half of the fitted maximal effect. In a few lines: as §4
The nature of assay [12]: Quantitative High-Throughput drug screen in 47 multiple myeloma cell lines against the NCATS MIPE library collection: JIM3_ECACC cell viability assay (AID 1918963; further: potency means the concentration at half of the fitted maximal effect; nearly all actives have a fitted effect of over 35% in size). In a few lines:
as §4

The nature of assay [13]: Quantitative High-Throughput drug screen in 47 multiple myeloma cell lines against the NCATS MIPE library collection: EJM_DSMZ cell viability assay (AID 1918926; further: nearly all actives have a fitted effect of over 30% in size; further: potency means the concentration at half of the fitted maximal effect). In a few lines:
as §1

Assay [14] can be described thus: Quantitative High-Throughput drug screen in 47 multiple myeloma cell lines against the NCATS MIPE library collection: JIM1_ECACC cell viability assay (AID 1918964; further: potency means the concentration at half of the fitted maximal effect). In short, it runs like this:
as §1

The nature of assay [15]: Quantitative High-Throughput drug screen in 47 multiple myeloma cell lines against the NCATS MIPE library collection: Karpas417_ECACC cell viability assay (AID 1918961). Further: potency means the concentration at half of the fitted maximal effect. Conditions: Karpas417 myeloma viability, CellTiter-Glo ATP luminescence, 48 h; viability (% of DMSO): at 45.8 µM (top of the series). In a few lines: as §3
On the technique in general: Cellular ATP, detected with luciferase, serves as a proxy for viable cell number.

Assay [16] is described as follows: Quantitative High-Throughput drug screen in 47 multiple myeloma cell lines against the NCATS MIPE library collection: FR4_PLB cell viability assay (AID 1918924; further: nearly all actives have a fitted effect of over 35% in size). In short, it runs like this:
as §4

Assay [17] has as its target Luciferin 4-monooxygenase (Photinus pyralis) (UniProt P08659). Put plainly: Primary firefly luciferase (FLuc) qHTS assay for identification of artifact compounds. (AID 1845220). Further: nearly all actives have a fitted effect of over 60% in size. In short, it runs like this:
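D-luciferin and ATP (10 uM each, final) in Tris acetate buffer pH 7.6 were incubated with compounds for 15 min at room temperature. The reaction was started with 10 nM Photinus pyralis luciferase and luminescence read after 5 min. Percent inhibition was fitted to a 4-parameter Hill equation.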

Assay [18] is described as follows: Primary fluorescence-based thiol-reactive (MSTI) qHTS assay for identification of artifact compounds. (AID 1845221).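 Further: thiol-reactive compounds lower the probe fluorescence signal; nearly all actives have a fitted effect of over 65% in size.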 In short, it runs like this:
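One-hour, room-temperature, dark incubation of compound with 4 uM MSTI in PBS (pH 7.4, 2% DMSO) precedes a fluorescence read at 525 nm excitation, 598 nm emission; Hill-equation fitting yields concentration-response values.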

For assay [19], the system named is Nanoluciferase (engineered Oplophorus gracilirostris luciferase). Put plainly: Primary Nanoluciferase (NLuc) qHTS assay for identification of artifact compounds. (AID 1845222). In short, it runs like this:
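Diluted conditioned medium from NLuc-expressing S16 cells treated with compounds for 15 min at room temperature, then Nano-Glo substrate added; luminescence read after 5 min. Percent inhibition versus no-enzyme and DMSO controls fitted to 4-parameter Hill equation.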

Assay [20] in a line: Primary redox qHTS assay for identification of artifact compounds. (AID 1845223). In a few lines: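 Redox-cycling detection via DTT (250 uM final) oxidation coupled to Amplex Red (25 uM)/HRP (250 mU/mL) in HBSS. 15 min preincubation plus 30 min after DTT, room temperature. Ex/Em 525/598 nm; 4-parameter Hill fit against DMSO and 10 uM DA3003.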

Structures are written as SMILES. Records with an inconclusive call do not appear. Active and inactive are the calls of the source. The call rests on the fitted dose curve; in most records, active means well fitted curve in the direction sought with a large enough effect; inconclusive means small, poorly fitted or top-dose-only effect, or another doubt; inactive means no such curve, though single readings can be large; an effect the other way counts as inactive or inconclusive.

Phospholipid hydroperoxide glutathione peroxidase GPX4 (Homo sapiens), sequence (P36969 whole entry, looked up): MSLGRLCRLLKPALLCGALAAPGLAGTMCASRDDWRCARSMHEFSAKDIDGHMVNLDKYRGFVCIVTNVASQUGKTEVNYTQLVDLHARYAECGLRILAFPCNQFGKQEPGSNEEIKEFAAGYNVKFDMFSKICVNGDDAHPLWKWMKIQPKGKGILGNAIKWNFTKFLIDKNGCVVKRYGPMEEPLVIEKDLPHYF

Turning to `Cc1nn(Cc2ccccc2Cl)c(C)c1CN(C)CC(O)COc1ccc(Cl)cc1` (stereo not given), in assay [1], the Potency result was “inactive”. For the same molecule, the Potency in assay [2] is 18.7 µM (active); in [3] it was 5.9 µM (active); in assay [4], 20.9 µM (active).

As for `CNC(=O)[C@H](Cc1ccccc1)NC(=O)[C@H](CC(C)C)[C@H](CSc1cccs1)C(=O)NO`, the Potency entry in [1] and in [5] was “inactive” throughout. Besides, the figures for the Potency in assay [2], in assay [6] and in assay [7] were 18.7 µM (active), 18.7 µM (active) and 20.9 µM (active), respectively.

As for `CCCCC[C@H](O)C=C[C@H]1[C@H](O)CC(=O)[C@H]1CC=CCCCC(=O)O`, the Potency entry in assay [1], in assay [2], in assay [8], in assay [9], in [10] and in assay [11] was “inactive” each time. The Potency entry in [3] is “inactive”. In addition, the results for the Potency in assay [5], in assay [12] and in [4] were 5.9 µM (active), 20.9 µM (active) and 18.7 µM (active), respectively.

Turning to `CC[C@@H]([C@H](C)O)n1ncn(-c2ccc(N3CCN(c4ccc(OCC5CO[C@@](Cn6cncn6)(c6ccc(F)cc6F)C5)cc4)CC3)cc2)c1=O` (stereo not given in full), the Potency entry in assay [1] and in [5] was “inactive” each time. Also, the Potency in assay [8] is 7.43 µM (active); in assay [11] it was 5.9 µM (active); in assay [3] it was 5.9 µM (active); in assay [12] it was 5.26 µM (active); in assay [4], 10.5 µM (active); in assay [6], 4.18 µM (active).

For `O=C(O)c1ccc(O)c2ncc(N3CCOCC3)cc12`, the Potency result in assay [1], in assay [13], in assay [5] and in assay [4] was “inactive” throughout. The values for the Potency in [8], in [11] and in [14] were 20.9 µM (active), 18.7 µM (active) and 20.9 µM (active), respectively.

As for `CC(C)C[C@@H](C(=O)N[C@H](C(=O)OC1CCCC1)c1ccccc1)[C@H](O)C(=O)NO`, the Potency result in assay [1] and in [8] was “inactive” each time. In addition, the Potency was 20.9 µM (active) in assay [2]; 4.69 µM (active) in assay [10]; 5.26 µM (active) in [11]; 4.18 µM (active) in [3]; 1.32 µM (active) in assay [15]; 5.26 µM (active) in assay [12].

In the case of `CCc1cc(-c2n[nH]c(C)c2-c2ccc3c(c2)OCCO3)c(O)cc1O`, the Potency entry in assay [1] is “inactive”. Moreover, the Potency is 7.43 µM (active) in assay [2]; 3.72 µM (active) in assay [8]; 2.96 µM (active) in assay [9]; 1.18 µM (active) in assay [10]; 14.8 µM (active) in assay [11]; 3.72 µM (active) in assay [3]. Moreover, the Potency in assay [5] is 4.69 µM (active); in assay [12], 8.33 µM (active); in [14], 5.9 µM (active); in assay [4] it was 4.69 µM (active); in assay [6], 4.18 µM (active); in [7] it was 8.33 µM (active).

As to `OC1CCC(Nc2ncc3nc(Nc4c(F)cc(F)cc4F)n([C@@H]4CCOC4)c3n2)CC1` (stereo not given in full), the Potency entry in assay [16] and in assay [11] was “inactive” throughout. Besides, the Potency in assay [2] was 8.33 µM (active); in assay [13] it was 0.0012 µM (active); in assay [8], 16.6 µM (active); in assay [3], 11.8 µM (active); in [14] it was 16.6 µM (active); in assay [4], 14.8 µM (active).

Turning to `O=C(CCCN1CCN(c2ccc(F)cc2)CC1)NC1c2ccccc2CSc2ccccc21` (stereo not given), the Potency result in assay [17], in [18] and in assay [19] was “inactive” each time. For the same molecule, in [20], the molecule was classed as inactive. Moreover, the Potency was 5.26 µM (active) in [2]; 6.62 µM (active) in assay [8]; 3.32 µM (active) in assay [10]; 6.62 µM (active) in assay [11]; 4.69 µM (active) in assay [3]; 4.18 µM (active) in assay [5]. For the same molecule, the Potency was 4.69 µM (active) in assay [4] and 7.43 µM (active) in assay [7].
